Experimental data taken from publication PMC4336329 (PLoS ONE, 2015).
Out of some 310,000 compounds screened, about 2,200 (0.71%) showed an effect of 50% or more. The effect is printed as a negative number. Many of the other results were omitted from the sample, so strong results are more common in it than they were.

target: human ether-à-go-go-related gene (hERG) potassium channel (human, UniProt Q12809); experiment: primary screen, population patch clamp on CHO cells stably expressing hERG; higher = less effect of the substance
Sequence (Q12809 whole entry, looked up): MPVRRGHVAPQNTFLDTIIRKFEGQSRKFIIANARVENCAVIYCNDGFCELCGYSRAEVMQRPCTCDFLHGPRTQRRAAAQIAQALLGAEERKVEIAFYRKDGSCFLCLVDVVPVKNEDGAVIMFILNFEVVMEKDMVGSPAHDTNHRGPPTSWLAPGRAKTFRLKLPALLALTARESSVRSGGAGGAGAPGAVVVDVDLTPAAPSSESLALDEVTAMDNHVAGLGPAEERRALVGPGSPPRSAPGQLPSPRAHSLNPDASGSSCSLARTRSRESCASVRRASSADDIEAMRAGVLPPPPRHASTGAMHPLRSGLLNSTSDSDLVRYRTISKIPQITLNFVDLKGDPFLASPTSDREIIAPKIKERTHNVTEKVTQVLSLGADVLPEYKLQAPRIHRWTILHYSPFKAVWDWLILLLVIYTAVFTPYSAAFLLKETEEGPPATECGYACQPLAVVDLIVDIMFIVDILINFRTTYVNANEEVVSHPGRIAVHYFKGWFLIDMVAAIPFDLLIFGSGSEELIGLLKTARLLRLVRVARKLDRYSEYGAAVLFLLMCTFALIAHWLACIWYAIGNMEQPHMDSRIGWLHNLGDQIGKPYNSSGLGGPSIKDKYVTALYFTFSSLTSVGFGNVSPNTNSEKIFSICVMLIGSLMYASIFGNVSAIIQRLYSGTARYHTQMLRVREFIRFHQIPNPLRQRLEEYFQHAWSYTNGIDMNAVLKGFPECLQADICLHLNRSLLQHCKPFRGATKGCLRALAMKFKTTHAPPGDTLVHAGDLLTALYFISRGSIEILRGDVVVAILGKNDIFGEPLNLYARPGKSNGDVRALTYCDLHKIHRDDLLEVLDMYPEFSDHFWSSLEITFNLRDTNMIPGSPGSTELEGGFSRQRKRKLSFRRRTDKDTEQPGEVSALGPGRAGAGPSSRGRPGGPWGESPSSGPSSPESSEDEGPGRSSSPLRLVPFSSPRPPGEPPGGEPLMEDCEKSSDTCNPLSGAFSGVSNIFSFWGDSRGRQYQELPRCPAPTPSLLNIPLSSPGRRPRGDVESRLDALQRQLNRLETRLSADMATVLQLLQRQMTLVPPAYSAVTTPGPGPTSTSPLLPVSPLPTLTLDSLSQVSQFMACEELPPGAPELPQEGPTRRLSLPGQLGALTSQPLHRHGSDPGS

Compound	hERG current change (%, negative = inhibition) at 1uM [%]
Cc1cc(NC(=O)Cn2nc([N+](=O)[O-])c(Br)c2C)no1	15.4
O=C(COC(=O)COc1ccc(Br)cc1)NCCC1=CCCCC1	1.54
O=C(/C=C/c1ccccc1)NC1CC2CCCC(C1)N2Cc1ccccc1 (stereo not drawn)	-46.4
C=CCn1c(SCC(=O)O)nnc1-c1cccs1	9.03
CCN(CC)CCNS(=O)(=O)c1ccc2[nH]cc(C(=O)O)c(=O)c2c1	10.9
O=[N+]([O-])c1ccccc1S(=O)(=O)N1CCN(C2CCN(Cc3ccccc3)CC2)CC1	-18.2
CCOC(=O)c1oc2ccccc2c1NC(=O)COc1ccc(F)cc1	12.4
Cn1c(CNC(=O)Nc2ccccc2Cl)nnc1SCc1ccccc1	2.3
CN(C)CCN(Cc1ccco1)C(=O)c1oc2ccccc2c1NC(=O)COc1ccccc1	-79.3
CCCCN(CCCC)CC(O)COc1ccc(Br)cc1 (stereo not drawn)	-43.6
Cc1ccc(CN2C(=O)C3CCCN3c3ncccc32)cc1 (stereo not drawn)	12.7
CCn1c(SCC(=O)N2CCCCCC2)nc2ccccc2c1=O	2.02
COc1ccc(CNC(=O)C2CSC(=O)C2)cc1 (stereo not drawn)	8.88
COc1ccc(C(=O)NCCN2CCN(C(=O)c3ccc(OC)cc3)CC2)cc1	-22.1
COc1cccc(CN2CCCC(C(=O)c3ccccc3SC)C2)c1O (stereo not drawn)	-76.9
COc1cccc(-c2cccc(NC(=O)C3CCN(Cc4cccc(C)n4)CC3)c2)c1	-46.7
CCNC(=O)c1ccc(NC(=O)CC2SC(N3CCCCC3)=NC2=O)cc1 (stereo not drawn)	-1.11
CCCCn1c(N)c(N(CCOC)C(=O)c2ccc(-c3cccc(C(F)(F)F)c3)o2)c(=O)[nH]c1=O	10.2
CN(C)CCCN1C(=O)CSC1c1ccc([N+](=O)[O-])cc1.Cl (stereo not drawn)	-11.4
Cc1cc(C)n2nc(SCc3ccc(C#N)cc3)nc2n1	6.64
Cc1ccc(NC(=O)c2ccncc2)cc1S(=O)(=O)N(C)C	0.0196

Compound	hERG current change (%, negative = inhibition) at 1uM [%]
Cc1ccccc1N1C(=O)c2ccccc2NC1c1ccncc1 (stereo not drawn)	13
O=C(O)CN1CCN(c2ncc(C(F)(F)F)cc2Cl)CC1	12.6
COc1ccc(O)c(CN2CCC(n3nccc3NC(=O)c3ccccc3Cl)CC2)c1	-15.4
CCC(=O)NC(=S)NNC(=O)c1ccc([N+](=O)[O-])cc1	8.99
COc1cccc(CN(C)CC(=O)NCc2ccccc2Cl)c1	14.6
COc1ccccc1C(=O)N/C(=C/c1ccccc1)C(=O)NC(CCSC)C(=O)O (stereo not drawn)	12
C/C(=N/NC(=O)c1cccnc1)C1=C(O)CC(C)(C)CC1=O	18.4
CCOCCCn1c(=N)c(C(N)=S)cc2c(=O)n3cccc(C)c3nc21	-85.5
COc1ccc([C@@H]2Sc3cc(OC)ccc3N(CCN(C(C)C)C(C)C)C(=O)[C@H]2OC(C)=O)cc1.Cl	-70
Cn1c(=O)c2c(ncn2CC(=O)N2CCN(c3ccc(F)cc3)CC2)n(C)c1=O	-0.183
Cc1sc(NC(=O)c2ccccc2F)c(CN2CCCCC2)c1C	9.65
CCOC(=O)N1CCN(c2ncnc3c2oc2nc(C(C)C)c4c(c23)CCC4)CC1	6.16
CCC1CCCN1Cn1cnc2c([nH]c3ccc(Cl)cc32)c1=O (stereo not drawn)	-70.9
CC(=O)c1ccc(NC(=O)/C(=C\c2ccco2)NC(=O)c2ccco2)cc1	4.96
O=C(CSc1nnc(-c2ccccc2Br)o1)Nc1cccc2ccccc12	3.82
CCN(CC)CCSc1nnc2c3cc(F)ccc3n(Cc3ccccc3)c2n1	-53.8
N/C(=N\OC(=O)CCC1CCCC1)c1cccc([N+](=O)[O-])c1	-53.8
Cc1cc(C)c2c(N)c(C(=O)NNC(=O)c3ccccc3)sc2n1	12.8
O=C(NCCCn1ccnc1)/C(=C\c1ccccc1F)NC(=O)c1ccccc1	-42.5
CCN(CC(=O)Nc1ccc(NC(C)=O)cc1)C(=O)CSc1nnc(-c2ccco2)n1CC	16.2
O=[N+]([O-])c1ccc(CN2CCN(Cc3c[nH]c4ccccc34)CC2)cc1	-73.7

Compound	hERG current change (%, negative = inhibition) at 1uM [%]
O=C(CCCc1ccccc1)N1CCN(c2ccc([N+](=O)[O-])cc2)CC1	-48.2
COc1ccc(CN2CCC(N(CCc3ccccc3)Cc3ccccc3)CC2)c(OC)c1.O=C(O)C(=O)O	-79.8
COc1ccc(CCNC(=O)COC(=O)/C=C/c2cccs2)cc1OC	11.7
O=c1cc(-c2ccccc2)oc2ccc(O)cc12	4.17
COc1ccc(S(=O)(=O)NC2CCCCC2)cc1C(=O)N1CCCCC1	0.2
Cc1ccccc1-n1nnnc1SCC(=O)NCC1(N2CCOCC2)CCCCC1	6.3
COc1ccc(C(=O)C2CCCN(Cc3ccc(C)s3)C2)c(OC)c1 (stereo not drawn)	-2.87
S=C(NCCc1ccccn1)Nc1ccccc1Cl	17
CCCOC(=O)CCCN1C(=O)/C(=C2\SC(=S)N(CCCC(=O)OCCC)C2=O)SC1=S	16
O=C(NCCCn1ccnc1)/C(=C/c1ccc(F)cc1)NC(=O)c1ccccc1	-72.2
Cc1cc(C)nc(OC(C(=O)O)C(OCCC(C)C)(c2ccccc2)c2ccccc2)n1 (stereo not drawn)	10.8
COCc1cc(CN2CCN(Cc3ccsc3)C(CCO)C2)ccc1OC (stereo not drawn)	-56.6
O=C1C=C(NCc2ccc(Cl)cc2)CC(c2ccco2)C1 (stereo not drawn)	-91.3
CCN1CCN(c2ccc([N+](=O)[O-])cc2C(=O)c2ccc(Cl)cc2)CC1	-58.3
COc1cc2ccccc2cc1C(=O)N(CCN(C)C)c1nc2c(OC)ccc(OC)c2s1.Cl	14
CCCC(=O)Nc1ccc(NC(=O)c2ccccc2F)cn1	11.2
CCCCCNCC(=O)Nc1cc(C(F)(F)F)ccc1OCCOC	-5.74
O=C(N/N=C/c1cccc([N+](=O)[O-])c1O)C(O)(c1ccccc1)c1ccccc1	18.6
COc1ccc(C(OCC(O)CNCCc2ccc(S(N)(=O)=O)cc2)c2ccc(OC)cc2)cc1 (stereo not drawn)	-1.33
CCc1ccc(CNCc2cccnc2)cc1	9.07
O=c1c2ccccc2nc(CSc2ncnc3nc[nH]c23)n1-c1cccc(C(F)(F)F)c1	-2.15

Compound	hERG current change (%, negative = inhibition) at 1uM [%]
CCOCCCn1c(=N)c(S(=O)(=O)c2ccc(C)cc2)cc2c(=O)n3cc(C)ccc3nc21	16.1
OCCC1CN(C2CCN(c3ccccc3F)CC2)CCN1Cc1ccccc1 (stereo not drawn)	-1.66
CCOC(=O)C1CCCCN1Cc1cc(Cl)ccc1O (stereo not drawn)	4.99
O=C(CCN1C(=O)C2C3C=CC(C3)C2C1=O)N1CCN(c2ccc(F)cc2)CC1 (stereo not drawn)	-5.37
COc1cccc(C(=O)C2CCCN(Cc3cccc(C)n3)C2)c1 (stereo not drawn)	-30.1
COc1ccccc1CN1CCC(n2nccc2NC(=O)CCCc2ccccc2)CC1	-42.7
Cc1cc(CN2CCC(n3nccc3NC(=O)c3ccccc3Cl)CC2)cc(C)c1O	-64.4
CC(C)CN(C(=O)COC(=O)C12CC3CC(CC(O)(C3)C1)C2)C1CCS(=O)(=O)C1 (stereo not drawn)	18.7
COc1ccc(C)cc1S(=O)(=O)NCC(c1ccc2c(c1)OCO2)N1CCN(C)CC1 (stereo not drawn)	-54.9
CSc1ccc(/C=C(/NC(=O)c2ccccc2)C(=O)NCCCn2ccnc2)cc1	-15.6
C#CC(CO)N(CCN(Cc1ccccc1)C(C#C)CO)Cc1ccccc1 (stereo not drawn)	9.58
NC(=O)c1sc2nc(N3CCCCC3)c3c(c2c1N)CCCC3	4.86
CCOC(=O)C1CCN(C(C)C(=O)c2c(C)[nH]c3cc(C)ccc23)CC1 (stereo not drawn)	-66.9
CCOC(=O)c1ccc2c(c1)n(CC)c(C)[n+]2CC.[I-]	1.24
Cc1ccc2nc3c(cc(C(=O)NCC4CCCO4)c(=N)n3CCCOC(C)C)c(=O)n2c1 (stereo not drawn)	-72.5
Cc1ccsc1/C=N/Nc1ncnc2nc[nH]c12	-2.18
CCN(CC)S(=O)(=O)c1ccc(N/N=C/c2cc(OC)c(OC)cc2OC)nc1	17.4
Cc1occc1-c1nnc(SCC(=O)NC2CCCC2)n1-c1ccccc1	0.492
